Source: PubChem (National Center for Advancing Translational Sciences (NCATS))
Shiga inhibitor: blocks Shiga toxin action in Vero cells. Vero cells, Shiga toxin protein synthesis inhibition reporter. inhibition, % at 38.7 µM. 9.2% of 290,000 active. AID 2315; in the data active means inhibition mostly above about 28%, no sharp cut-off; inactive means mostly below about 43%; further: 0% is about no effect
SARS PLpro yeast: SARS-CoV PLP inhibition in yeast; Potency, µM (doses to about 32.9 µM), without a hit: at the top dose activity, positive = growth rescue, most hits filed as activators; 0.19% of 330,000 active; S. cerevisiae expressing SARS-CoV PLpro, growth rescue; calls by dose curve; further: potency means the concentration at half of the fitted maximal effect; 0% is about no effect; nearly all actives have a fitted effect of over 55% in size
CHX counter: affects cycloheximide protein synthesis inhibition readout, counter-screen; cell reporter, cycloheximide protein synthesis inhibition counterscreen; max response, %; 12% of 300,000 active; AID 2314; in the data active means max response mostly above about 13%, no sharp cut-off; inactive means mostly below about 14%; further: read at 38.3 µM for the half of the compounds with a filed dose; 0% is about no effect
AMA1 RON2 block: inhibitors of Plasmodium falciparum AMA1-RON2 interaction | AlphaScreen AMA1-biotinylated RON2 peptide binding | Potency, µM (doses to about 58.2 µM), without a hit: at the top dose activity change, negative = inhibition, actives largely listed as inhibitors | 0.2% of 360,000 active | AID 720542;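 further: potency means the concentration at half of the fitted maximal effect; 0% = vehicle wells and -100% = peptide control; nearly all actives have a fitted effect of over 45% in size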
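AMA1 (3D7) with his tag at 25 nM final met compounds first, then biotinylated RON2 peptide at 25 nM; detection used donor plus acceptor beads, 10 µg/mL apiece, read by AlphaScreen after 30 min at room temperature.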
Pf growth 96h: inhibits malaria parasite growth, 96 h. AID 504834. P. falciparum luciferase reporter growth, 96 h. Potency, µM (titrated, usually from 28.7 µM), for the others: top-dose activity change, negative = inhibition, hits mostly inhibitors. 6.9% of 320,000 active; further: potency means the concentration at half of the fitted maximal effect; on the % scale 0 is the no-effect control and ±100 the full control effect
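Delayed-death screen, second-generation endpoint: infected erythrocytes, 2% hematocrit, 0.05% parasitemia final; 96 hours at 37 C, 5% CO2; luciferase detection reagent; luminescence decrease equals reduced growth.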
Pf growth 48h: inhibits P. falciparum growth in the first generation, 48 h; P. falciparum luciferase growth in erythrocytes, 48 h; Potency, µM (highest dose often 28.7 µM), for the others: at the highest dose activity change, negative = inhibition, actives largely listed as inhibitors; 5.9% of 310,000 active; AID 504832; further: potency means the concentration at half of the fitted maximal effect; on the % scale 0 is the no-effect control and ±100 the full control effect
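Erythrocytes infected with P. falciparum carrying an integrated firefly luciferase reporter (2% hematocrit, 0.1% parasitemia final) were exposed to compounds in RPMI 1640 with 0.5% Albumax at 37 C, 5% CO2. Growth inhibition was scored as reduced luminescence.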
An asterisk follows results filed as active; ? = inconclusive; . = no result given; [ ] = remark or other dose. Hits are enriched below; roughly 19% of the tested compounds scored in any of these assays. Unless noted, the call rests on the fitted dose curve; in most records, active means well fitted curve in the direction sought with a large enough effect; inconclusive means small, poorly fitted or top-dose-only effect, or another doubt; inactive means no such curve, though single readings can be large; an effect the other way counts as inactive or inconclusive.

SMILES | Shiga inhibitor | SARS PLpro yeast | CHX counter | AMA1 RON2 block | Pf growth 96h | Pf growth 48h
COc1cccc(OC)c1OCCOc1ccc(C(=O)c2ccccc2)cc1 | 20.9 | 5.1% | -2.8 | 8.4% | 0.37µM* | 3.3%
Cc1cc(-c2nnc(CCC(=O)N(C)C(C)c3cccs3)o2)no1 (stereo not drawn) | 76.8* | -0.7% | 48.2* | 1.1% | 1.7% | 14.7%
COc1ccc(N=NC2C(=O)N(c3ccccc3)N=C2C)cc1 (stereo not drawn) | 12.3 | 1.0% | 12.8 | -21.7% | 2.62µM* | 87.2%
CCN1C(=O)[C@H]2[C@@H](c3ccc(-c4ccc(C(C)=O)cc4)cc3)N3CCC[C@@]3(C(=O)OC)[C@H]2C1=O | . | 3.2% | . | -11.7% | ? | ?
CN(/N=C/c1ccc2c(c1)OCO2)c1ccccc1 | 127.1* | -55.9% | 95.1* | 9.9%[2.32 µM] | ? | 138.9%
CN(CC(=O)NCCc1ccccc1)S(=O)(=O)c1cccc2nsnc12 | 0.9 | 14.7% | -1.9 | 13.6% | 8.28µM* | -13.7%
COc1cccc(Nc2nc(-c3sc(NC(=O)c4ccccc4)nc3C)cs2)c1 | 70.9* | -2.1% | 13.3 | 8.3% | 4.15µM* | 5.22µM*
CC1=NN(c2ccc(C)cc2C)C(=O)C1C(c1cccc(O)c1)C1C(=O)N(c2ccc(C)cc2C)N=C1C (stereo not drawn) | -11.0 | -5.7% | -1.4 | 55.3% | 19.0% | -4.2%
O=C(NCC1CCCO1)C(=O)NCC1CCCN1S(=O)(=O)c1ccccc1 (stereo not drawn) | . | -3.2% | . | -12.8% | 10.4% | 3.0%
Cc1ccc(NC(=O)C2CCCN(c3ncnc4c3nc3n4CCCCC3)C2)cc1Cl (stereo not drawn) | 12.7 | -7.3% | 9.9 | 4.8% | -20.2% | ?
Cc1ccc(-n2[nH]c(C)c(C=Nc3cc(C)ccn3)c2=O)cc1 | -3.0 | -20.2% | 8.0 | -8.2% | 7.38µM* | 35.0%
CCN(CCCNC(=O)CN(C)S(=O)(=O)c1cccc2nsnc12)c1ccccc1 | 26.0 | -0.7% | 6.3 | -8.5% | 11.7µM* | ?
Cc1c(C)n(CCCN(C)C)c2ncnc(NC3CCCCC3)c12 | 3.6 | 0.9% | -1.8 | -9.1% | -21.8% | -1.5%
O=C1c2ccccc2-c2nc3ccccc3n21 | 1.9 | -0.1% | -2.9 | -8.6% | 30.6% | 35.2%
COC(=O)[C@@]1(Cc2ccc(F)cc2)[C@H]2c3cc(C(=O)N(C)C)n(CCF)c3C[C@H]2CN1C(=O)c1ccccc1 | . | . | . | 0.1% | . | .
c1ccc(NCCCNc2ccccc2)cc1 | 16.4 | -2.4% | 11.4* | ? | -79.7% | -4.6%
CC(C)C(=O)NC(c1cccc([N+](=O)[O-])c1)c1c(O)ccc2ccccc12 (stereo not drawn) | -10.5 | 0.7% | -0.6 | 13.9% | 1.7% | 4.65µM*
O=C(CN1CCN(C(=O)C2CCCO2)CC1)Nc1ccc(Cl)cc1 (stereo not drawn) | -6.1 | . | -1.7 | 6.8% | -16.3% | 28.9%
COc1ccc(S(=O)(=O)N2CCC(C(=O)Nc3nccs3)CC2)cc1 | 101.4* | 0.3% | 41.9* | 0.7% | 20.9% | 23.8%
CCN1C(=O)C(CC(=O)Nc2ccccc2)S/C1=N\c1ccccn1 (stereo not drawn) | -11.2 | 0.0% | -4.6 | 1.6% | 22.2% | 43.2%
CCN(C(=O)CSc1nnc(SC(C)C)s1)C1CCS(=O)(=O)C1 (stereo not drawn) | . | -7.8% | . | 1.4% | ? | -16.4%
COc1ccc(N2CCN(C(=O)COC(=O)CNC(=O)c3cccc(OC(F)F)c3)CC2)cc1 | . | 2.2% | . | 3.5% | -7.6% | 13.1%
Brc1ccc(Cn2c(-c3cncs3)nc3ccccc32)cc1 | 94.3* | 5.6% | 33.0* | 0.9% | -95.3% | ?
c1cc(Nc2ncnc3sccc23)cc(-c2nnc3n2CCCCC3)c1 | 16.2 | 2.1% | 12.6 | -8.5% | ? | ?
Cc1ccc(Cn2ccc(NC(=O)c3noc4c3CCCC4)n2)cc1 | 20.0 | -2.3% | 11.0 | -6.3% | ? | 30.9%
SMILES | Shiga inhibitor | SARS PLpro yeast | CHX counter | AMA1 RON2 block | Pf growth 96h | Pf growth 48h
Cc1cc(Nc2ccccc2C(=O)O)n2ncnc2n1 | . | . | . | 130.6% | . | .
Cc1ccc(/C=N/N2CCN(C3c4ccccc4-c4ccccc43)CC2)o1 | 25.4 | -1.4% | 9.0 | ? | -22.6% | ?
CC(C)C1CC(C(F)(F)F)n2nc(C(=O)O)cc2N1 (stereo not drawn) | -3.2 | 0.5% | 1.1 | 3.4% | 33.8% | 3.1%
CCCN(CC(=O)Nc1ccccc1OC)C(=O)c1ccc(=O)[nH]c1 | -5.5 | 0.3% | -3.2 | 6.0% | 49.1% | 3.5%
Cc1cc(C)nc(SCc2cn3ccccc3n2)n1 | 26.7 | 1.2% | 22.4* | -5.7% | -3.8% | 20.8%
Cc1cc(-c2nc3ccccc3o2)c2ccccc2n1 | 13.2 | -6.1% | -2.6 | 7.8% | ? | 10.1%
CCC(=O)NCCc1nc2cc(NC(=O)c3ccco3)ccc2n1C | 44.0* | 2.3% | 15.5* | 2.0% | ? | 92.6%
Cc1ccc(NC(=O)N2CCCc3ccccc32)cc1C | 53.2* | -0.3% | 38.6* | 3.6% | -38.9% | 100.0%
COc1ccc(CN2C(=O)C(CC(=O)NC3CCCC3)CC(C(=O)N3CCOCC3)=C2C)cc1 (stereo not drawn) | . | . | . | 5.1% | . | .
O=c1[nH][nH]c(-c2ccccc2)c1C=Nc1ccc(OC(F)(F)F)cc1 | -6.0 | 10.4% | -3.9 | 45.9% | ? | 22.2%
Cc1ccc(CNC(=O)C23CN(Cc4ccccc4)CC2C(c2ccc([N+](=O)[O-])cc2)=NO3)cc1 (stereo not drawn) | 15.9 | -1.8% | 3.2 | -18.3% | ? | 11.7µM*
O=c1[nH]c(NCc2ccccc2)nc2c1CCCC2 | -8.0 | -8.1% | -0.6 | -4.8% | 8.28µM* | 13.1µM*
Cc1nn(-c2ccccc2)c(N2CCCC2)c1/C=N/NC(=S)Nc1ccccc1F | 98.1* | -2.3% | 72.4* | 76.6% | ? | 10.4µM*
Cc1ccc(C)c(N2CCN(C(=O)CCC(=O)N3CCOc4ccc(Cl)cc43)CC2)c1 | 7.6 | -24.1% | 8.0 | -1.9% | 4.15µM* | ?
Nc1c(-c2ccccc2)nc(Cl)nc1-c1ccccc1 | -16.3 | 3.1% | 14.4 | 3.2% | -51.4% | 50.5%
COc1cc(OC)cc(C(=O)Oc2ccc(/C=N/Nc3nc4ccccc4s3)cc2OC)c1 | 123.9* | 2.0% | 48.3* | 65.7% | -100.7% | -32.3%
O=C(C1CCCN(S(=O)(=O)c2cccc3nonc23)C1)N1CCN(c2cccc(Cl)c2)CC1 (stereo not drawn) | -5.7 | -2.2% | -1.9 | -2.1% | 7.38µM* | .
